The source made the active and inactive calls. Rule for the calls: active = hit-call score of the fitted dose curve at least 0.9, where 1 is the maximum; inactive = score below 0.9.
Experiments:
[1] = read-out: Human Leukocyte Antigen - DR isotype (HLADR), HLA-DRA (gene 3122); experiment: BSK_CASM3C_HLADR: BioMAP Diversity Plus: CASM3C Assay for Human Leukocyte Antigen - DR isotype (HLADR) Biomarker Activity (AID 2283043); settings: primary human coronary artery smooth muscle cells; actives raise or lower the signal;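 note: cell-surface HLA-DR protein level quantified by ELISA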
[2] = read-out: Macrophage colony-stimulating factor (MCSF), CSF1 (gene 1435); experiment: BSK_CASM3C_MCSF: BioMAP Diversity Plus: CASM3C Assay for Macrophage colony-stimulating factor (MCSF) Biomarker Activity (AID 2283044); settings: primary human coronary artery smooth muscle cells; actives raise or lower the signal;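 note: M-CSF protein amount quantified by ELISA after 24 h exposure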
[3] = read-out: Low-density lipoprotein receptor (LDLR), LDLR (gene 3949); experiment: BSK_CASM3C_LDLR: BioMAP Diversity Plus: CASM3C Assay for Low-density lipoprotein receptor (LDLR) Biomarker Activity (AID 2283045); settings: primary human coronary artery smooth muscle cells; actives raise or lower the signal;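 note: LDLR protein level on the cell surface quantified by ELISA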
[4] = read-out: Monocyte Chemoattractant Protein-1 (MCP1), CCL2 (gene 6347); experiment: BSK_CASM3C_MCP1: BioMAP Diversity Plus: CASM3C Assay for Monocyte Chemoattractant Protein-1 (MCP1) Biomarker Activity (AID 2283046); settings: primary human coronary artery smooth muscle cells; actives raise or lower the signal;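 note: MCP-1 level quantified by ELISA 24 h after dosing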
[5] = BSK_CASM3C_Proliferation: Cell Proliferation Assessment in the BioMAP Diversity Plus: CASM3C Assay (AID 2283047); settings: primary human coronary artery smooth muscle cells;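 note: sulforhodamine B total protein stain as relative cell number at 560 nm; sub-confluent cells exposed 48 h before staining; fitted both ways against DMSO so gain or loss of cell number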
[6] = read-out: Monokine induced gamma interferon (MIG), CXCL9 (gene 4283); experiment: BSK_CASM3C_MIG: BioMAP Diversity Plus: CASM3C Assay for Monokine induced gamma interferon (MIG) Biomarker Activity (AID 2283048); settings: primary human coronary artery smooth muscle cells; actives raise or lower the signal;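 note: MIG protein level measured by ELISA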
[7] = read-out: serum amyloid A (SAA), SAA1 (gene 6288); experiment: BSK_CASM3C_SAA: BioMAP Diversity Plus: CASM3C Assay for serum amyloid A (SAA) Biomarker Activity (AID 2283049); settings: primary human coronary artery smooth muscle cells; actives raise or lower the signal;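 note: SAA protein level quantified by ELISA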
[8] = BSK_CASM3C_SRB: Viability Assessment in the BioMAP Diversity Plus: CASM3C Assay (AID 2283050); settings: primary human coronary artery smooth muscle cells;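 note: total protein by SRB staining as cytotoxicity measure in parallel cultures; cells exposed to compound for 24 h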
[9] = read-out: Thrombomodulin, THBD (gene 7056); experiment: BSK_CASM3C_Thrombomodulin: BioMAP Diversity Plus: CASM3C Assay for Thrombomodulin Biomarker Activity (AID 2283051); settings: primary human coronary artery smooth muscle cells; actives raise or lower the signal;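 note: thrombomodulin protein level measured by ELISA 24 h after dosing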
[10] = read-out: Tissue Factor, F3 (gene 2152); experiment: BSK_CASM3C_TissueFactor: BioMAP Diversity Plus: CASM3C Assay for Tissue Factor Biomarker Activity (AID 2283052); settings: primary human coronary artery smooth muscle cells; actives raise or lower the signal;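 note: cell surface tissue factor protein level read by ELISA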
[11] = read-out: Interferon-gamma inducible Protein 10 (IP10), CXCL10 (gene 3627); experiment: BSK_hDFCGF_IP10: BioMAP Diversity Plus: hDFCGF Assay for Interferon-gamma inducible Protein 10 (IP10) Biomarker Activity (AID 2283053); settings: primary human foreskin fibroblasts; actives raise or lower the signal
Outline: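 ELISA read-out of IP-10 (CXCL10) from primary human skin fibroblasts, 24 h after compound addition. Gain or loss of signal versus DMSO baseline, bidirectional curve fitting.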

[12] = read-out: Urokinase-type plasminogen activator receptor (uPAR), PLAUR (gene 5329); experiment: BSK_CASM3C_uPAR: BioMAP Diversity Plus: CASM3C Assay for Urokinase-type plasminogen activator receptor (uPAR) Biomarker Activity (AID 2283054); settings: primary human coronary artery smooth muscle cells; actives raise or lower the signal;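 note: cell-surface uPAR protein level quantified by ELISA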
[13] = read-out: Vascular cell adhesion molecule 1 (VCAM1), VCAM1 (gene 7412); experiment: BSK_CASM3C_VCAM1: BioMAP Diversity Plus: CASM3C Assay for Vascular cell adhesion molecule 1 (VCAM1) Biomarker Activity (AID 2283055); settings: primary human coronary artery smooth muscle cells; actives raise or lower the signal;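 note: VCAM-1 protein level quantified by ELISA on the cells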
[14] = read-out: Collagen III, COL3A1 (gene 1281); experiment: BSK_hDFCGF_CollagenIII: BioMAP Diversity Plus: hDFCGF Assay for Collagen III Biomarker Activity (AID 2283056); settings: primary human foreskin fibroblasts; actives raise or lower the signal
Outline: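 ELISA read-out of collagen III from human skin fibroblast cultures sampled 24 h post-dosing. Values were derived by bidirectional fitting relative to the DMSO vehicle control.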

[15] = read-out: Epidermal growth factor receptor (EGFR), EGFR (gene 1956); experiment: BSK_hDFCGF_EGFR: BioMAP Diversity Plus: hDFCGF Assay for Epidermal growth factor receptor (EGFR) Biomarker Activity (AID 2283057); settings: primary human foreskin fibroblasts; actives raise or lower the signal
Outline: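 ELISA readout of EGFR on human dermal fibroblasts (primary foreskin cells), 24 h post-dosing; bidirectional curve fit vs DMSO baseline, gain or loss of signal scored.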

[16] = read-out: Interleukin-8 (IL8), CXCL8 (gene 3576); experiment: BSK_hDFCGF_IL8: BioMAP Diversity Plus: hDFCGF Assay for Interleukin-8 (IL8) Biomarker Activity (AID 2283058); settings: primary human foreskin fibroblasts; actives raise or lower the signal
Outline: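 Cells used are human skin primary fibroblasts. Chemical is added, cultures run 24 h, then IL-8 is quantified by ELISA, and gain or loss versus DMSO control is fitted in both directions.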

[17] = read-out: Macrophage colony-stimulating factor (MCSF), CSF1 (gene 1435); experiment: BSK_hDFCGF_MCSF: BioMAP Diversity Plus: hDFCGF Assay for Macrophage colony-stimulating factor (MCSF) Biomarker Activity (AID 2283060); settings: primary human foreskin fibroblasts; actives raise or lower the signal
Outline: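 Primary human foreskin fibroblasts dosed with chemical; 24 h later, M-CSF quantified by ELISA; curves fitted in both directions vs DMSO negative control.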

[18] = BSK_hDFCGF_SRB: Viability Assessment in the BioMAP Diversity Plus: hDFCGF Assay (AID 2283061); settings: primary human foreskin fibroblasts;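 note: cells exposed to compound for 24 h before the read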
Outline: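 Readout is SRB absorbance at 560 nm, reflecting total protein in parallel cultures of human foreskin fibroblasts harvested 24 h after chemical dosing. Activity was fitted bidirectionally relative to DMSO.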

[19] = read-out: TIMP metallopeptidase inhibitor 1 (TIMP1), TIMP1 (gene 7076); experiment: BSK_hDFCGF_TIMP1: BioMAP Diversity Plus: hDFCGF Assay for TIMP metallopeptidase inhibitor 1 (TIMP1) Biomarker Activity (AID 2283062); settings: primary human foreskin fibroblasts; actives raise or lower the signal
Outline: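 Human skin fibroblasts (primary), hDFCGF system; compound exposure 24 h; TIMP-1 by ELISA; bidirectional fit vs DMSO negative control; overt cytotoxicity by SRB in parallel wells.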

[20] = BSK_hDFCGF_Proliferation: Cell Proliferation Assessment in the BioMAP Diversity Plus: hDFCGF Assay (AID 2283059); settings: primary human foreskin fibroblasts;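 note: curves fitted for both rise and fall of signal versus DMSO baseline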
Outline: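 Primary human foreskin fibroblasts, sub-confluent; […]; 10% TCA fix, 0.1% SRB stain, A560 total protein. Gain/loss fitted bidirectionally vs DMSO control.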

Measured: AC50

O=c1n(CC2CO2)c(=O)n(CC2CO2)c(=O)n1CC1CO1 (stereo not drawn)
active: [1] 15.3 µM | [5] 1.85 µM | [13] 18.6 µM | [14] 6.71 µM | [15] 30.7 µM | [17] 20 µM
not listed: [20]
inactive: all other assays above

Cn1c(=O)cc(Oc2ccc(F)cc2F)c2cnc(NCC(C)(C)O)nc21
active: [1] 1.42 µM | [7] 3.97 µM | [11] 1.15 µM | [17] 0.691 µM
not listed: [15]
inactive: all other assays above

CCOC(=O)COc1ccc2c(c1)CC(NCC(O)c1cccc(Cl)c1)CC2 (stereo not drawn)
active: [5] 27.2 µM | [11] 26.3 µM | [14] 30.6 µM | [16] 32.1 µM | [20] 9.71 µM | [17] 14.6 µM | [18] 26.9 µM | [19] 28.8 µM
not listed: [15]
inactive: all other assays above

CC(C)CCCCCCOC(=O)c1ccc(C(=O)OCCCCCCC(C)C)c(C(=O)OCCCCCCC(C)C)c1
not listed: [15]
inactive: all other assays above

O=P(OC(CCl)CCl)(OC(CCl)CCl)OC(CCl)CCl
active: [5] 20 µM | [9] 15.7 µM | [14] 12 µM
not listed: [20]
inactive: all other assays above

O=C(O)c1cccc(N(Cc2cccnc2)c2ccc(OC(F)F)c(OC(F)F)c2)c1
active: [1] 8.72 µM | [2] 11.7 µM | [5] 6.98 µM
not listed: [20]
inactive: all other assays above

CC[C@H]1OC(=O)[C@H](C)[C@@H](O[C@H]2C[C@@](C)(OC)[C@@H](O)[C@H](C)O2)[C@H](C)[C@@H](O[C@@H]2O[C@H](C)C[C@H](N(C)C)[C@H]2O)[C@](C)(O)C[C@@H](C)C(=O)[C@H](C)[C@@H](O)[C@]1(C)O
not listed: [15]
inactive: all other assays above
